Source: PubChem BioAssay (Buhrlage Lab, Dana-Farber Cancer Institute and Novartis Institutes for BioMedical Research (Cambridge, Mass))
USP8 block: human USP8 deubiquitinase inhibition. purified USP8, Ub-rhodamine cleavage fluorescence, 30 min. actives 4.2% (n = 47,000). P40818. AID 1645853. inhibition, % at 20 µM
USP17 block: human USP17-like deubiquitinase inhibition | actives 6.5% (n = 47,000) | purified USP17, Ub-rhodamine cleavage fluorescence, 3 h | inhibition, % at 50 µM | A8MUK1
OTUD3 block: human OTUD3 deubiquitinase inhibition. actives 0.7% (n = 47,000). AID 1645858. purified OTUD3, Ub-rhodamine fluorescence, 2 h. inhibition, % at 25 µM. Q5T2D3
USP30 block: inhibitors of human USP30 deubiquitinase; AID 1645860; Q70CQ3; actives 5.3% (n = 47,000); purified USP30, Ub-rhodamine cleavage fluorescence; inhibition, % at 25 µM
USP28 inh: inhibitors of human USP28 deubiquitinase; purified USP28, Ub-rhodamine cleavage fluorescence, 30 min; inhibition, % at 25 µM; AID 1645857; actives 3% (n = 47,000); Q96RU2
USP10 block: human USP10 deubiquitinase inhibition | inhibition, % at 20 µM | purified USP10, Ub-rhodamine fluorescence, 60 min | actives 1.1% (n = 47,000) | Q14694
Active calls of the source: *; nt = no result given. Shown are actives, neighbours in structure and some others; about 13% of the full set was active somewhere. Cut-off read from the data, not from the text of the source: active = inhibition above about 30%; inactive = the rest.

SMILES	USP8 block	USP17 block	OTUD3 block	USP30 block	USP28 inh	USP10 block
N#Cc1ccc(NC(=O)c2cccc(OCc3ccccc3)c2)cc1	-0.1	3.1	1.0	-1.3	22.0	2.0
CC(NC(=O)CCc1nc2sc3c(c2c(=O)[nH]1)CCCCC3)c1ccccc1 (centres undefined)	3.1	-18.3	-28.9	-156.6	-45.6	-8.0
CC(OC(=O)c1c2c(nc3ccccc13)CCCCC2)C(=O)Nc1ccc2ccccc2c1 (centres undefined)	34.8*	63.3*	42.8*	27.3	44.3*	13.1
COc1ccc(-c2nc(-c3cn(-c4cccc(Cl)c4)nn3)no2)c(OC)c1	29.5	64.9*	-3.3	nt	nt	34.0*
Nc1nccnc1CC1CCCN(C(=O)c2ccc3nc[nH]c3c2)C1 (centres undefined)	-13.8	-16.3	-24.9	-25.9	-16.4	-3.9
Cc1cc(C)n(CCC(=O)N2CCc3nc4ccccc4c(=O)n3CC2)n1	7.4	5.4	7.6	16.2	1.9	0.4
O=c1ccc(-c2noc(CCC3CCCC3)n2)c[nH]1	-1.9	-8.4	-1.6	-1.4	42.8*	-2.0
Cc1ccc(NC(=O)CN2C(=O)c3cnc(C(F)(F)F)n3CC2C)cc1 (centres undefined)	17.6	22.0	5.9	20.2	14.2	-5.0
O=C(c1ccccc1)N1CC[C@H](c2nnc(-c3ccncc3)o2)C1	-4.0	-0.6	-2.4	1.0	-0.7	4.0
CCc1[nH]nc(C(=O)N2CCC(C3Nc4ccccc4S(=O)(=O)N3)CC2)c1C (centres undefined)	-0.5	-10.7	-11.6	-1.9	-11.1	0.1
O=C(COc1nsnc1N1CCOCC1)Nc1ccccc1F	11.7	16.4	81.4*	10.8	6.2	1.6
N#Cc1cc2c(nc1SCC(=O)NC1CCCCC1)CCCC2	6.1	-6.9	-21.8	-17.2	-5.4	0.6
COc1ccccc1CNC(=O)c1ccc(CSc2nc3ccncc3n2Cc2ccccc2)cc1	-9.6	40.4*	-2.3	55.7*	30.6*	-3.5
O=C(c1cnco1)N1CCCC(c2ncc(Cc3ccccc3)o2)C1 (centres undefined)	-2.1	5.6	7.5	-9.0	8.3	-0.6
Cc1cccc(NC(=O)CSc2nnc(-c3n[nH]c4c3CCC4)n2N)c1C	50.6*	66.6*	10.5	37.9*	8.7	19.7
O=C(Nc1ccc(F)cc1F)C1CC(=O)N(Cc2ccccc2)C1 (centres undefined)	1.1	-0.1	-4.5	-15.4	-4.5	1.7
CCc1cccc(NC(=O)N2CCC(c3nc(C(=O)N4CCCC4)c(C)o3)CC2)c1	0.0	0.1	-0.2	-0.1	0.0	-0.1
C=C1CCC[C@]2(C)C[C@H]3OC(=O)C(CNCCc4ccc(OC)c(OC)c4)[C@H]3CC12 (some centres undefined)	-41.9	-11.2	0.0	45.7*	6.8	-2.2
CCCn1nc(-n2cnnc2)c(NC(=O)c2cccc(F)c2)c1C	0.2	-0.7	1.5	6.2	-3.7	2.0
COc1ccc(Cn2c(SCc3ccc(C(=O)NCCc4ccccc4)cc3)nc3ccncc32)cc1	-4.5	32.0*	9.8	53.1*	29.5	14.2
CC(C)c1ccc(NC(=O)COC(=O)c2ccc3[nH]c4c(c3c2)CCCC4)cc1	17.3	58.0*	3.4	-19.8	-0.1	3.9
NC(=O)c1cc2ccccc2nc1C1CCN(C(=O)c2ccccn2)CC1	4.2	5.7	-1.1	-8.6	-3.4	0.6
CCn1c(=O)c2sccc2n2c(CCC(=O)N3CCC(Cc4ccccc4)CC3)nnc12	-14.1	-3.5	0.5	13.8	7.1	0.6
Cc1ccc(F)cc1S(=O)(=O)N1CCC2(CC1)CC2c1nc(-c2cccnc2)no1 (centres undefined)	3.5	-12.2	-12.7	-8.8	-3.6	3.8
COCCN1C(=O)c2ccccc2C(C(=O)Nc2cccnc2Cl)C1c1cccs1 (centres undefined)	19.5	15.4	16.9	25.0	16.5	-0.7
SMILES	USP8 block	USP17 block	OTUD3 block	USP30 block	USP28 inh	USP10 block
Cc1ccccc1CC(=O)NC(C)(C)c1nc2c(c(C(N)=O)n1)OCO2	-22.1	-1.3	-7.6	0.0	-5.5	2.9
Cc1nc2ccc(NC(=O)c3cccc(C(F)(F)F)c3)cc2nc1C	-133.8	-16.0	-28.6	-64.2	-10.9	0.0
Cc1ccc(CNc2cc(-n3ccnc3)ncn2)cc1C	4.0	nt	3.0	11.8	4.5	1.4
Cc1ccc(Cn2cc(-c3noc(C(=O)Nc4cc(F)ccc4F)n3)nn2)cc1	89.9*	8.9	8.0	25.3	10.6	50.9*
O=C(Nc1ccncc1)C1Cn2ccnc2C2(CCN(C(=O)Nc3ccccc3)CC2)O1 (centres undefined)	-50.8	-10.7	8.7	0.7	-2.0	-5.5
COc1cc2c(=O)n(CCC(=O)NCC3CCCO3)c(=O)n(CC(=O)Nc3cccc(Cl)c3)c2cc1OC (centres undefined)	-5.7	12.7	4.5	16.1	1.7	-3.9
Cc1cc(-c2nnc(C3CC3)o2)c(C)n1CC(=O)Nc1ccccc1	3.8	2.5	18.0	nt	nt	0.0
O=C1CN(C(=O)COc2cccc3ccccc23)c2ccccc2N1	84.2*	41.1*	2.2	5.5	23.4	-2.7
COc1ccc(-c2nc(Cn3nnc(C(=O)Nc4ccc(C)c(C)c4)c3N)c(C)o2)cc1	27.7	79.8*	1.1	7.6	-1.8	21.5
CC(C)c1cc(C(=O)N2CCOC(CCc3cc(=O)[nH]cn3)C2)on1 (centres undefined)	6.4	16.0	6.8	39.7*	17.8	2.1
O=C(/C=C/c1ccccc1)Nc1ccc(Oc2ccc(F)cc2)nc1	11.9	5.8	-0.1	-11.3	5.8	1.8
Cc1ccc(C(C(=O)NC2CCCCC2)N(C(=O)CCCC(=O)Nc2ccccn2)c2ccc(C)cc2C)cc1 (centres undefined)	-3.2	48.6*	20.1	26.7	5.1	2.4
COc1ccc(CC(=O)Nc2ccccc2-c2nc3ccccc3[nH]2)cc1OC	1.7	76.1*	16.0	50.1*	21.0	16.2
O=C1COc2ccc(C(=O)COC(=O)CCc3nc4ccccc4s3)cc2N1	2.8	48.1*	14.4	30.0*	32.4*	14.3
Cc1ccccc1Cn1cccc(-c2nc(C3CC3)no2)c1=O	6.8	4.3	6.0	-2.1	37.9*	-0.3
Cc1nc(-c2ccc(C)c(S(=O)(=O)Nc3cccc(C#N)c3)c2)cs1	9.4	5.3	-1.4	-12.4	-2.9	4.8
O=C(CCC1CCCCC1)N1CCN(c2ncnc3c2nnn3Cc2ccccc2)CC1	14.2	12.2	12.8	31.8*	13.5	7.5
COC(=O)c1ccc(C(=O)OC)c(NC(=O)c2nn(-c3ccccc3)c(=O)cc2OC)c1	1.5	36.8*	4.4	14.2	2.2	2.3
Nc1c(-c2nc(-c3ccccc3Cl)no2)nnn1-c1ccc(Cl)cc1	94.3*	43.3*	3.7	39.7*	19.7	60.2*
Cc1ccc(NC(=O)CSc2nc3c(cc2C#N)C(=O)CCC3)cc1	14.3	54.7*	10.1	0.1	-0.2	21.0
O=C(Cc1n[nH]c(Cc2ccc(F)cc2)n1)NC1CCCCCC1	41.7*	9.1	1.1	3.3	4.0	-1.7
Cc1ccc(Sc2c(C(F)(F)F)[nH]n(-c3ccccc3)c2=O)cc1	-44.7	33.2*	2.3	27.6	6.7	20.0
